Laboratory results taken from PubChem BioAssay (EPA / NIEHS).
Active and inactive are the calls of the source. How the source made its calls: active means hit-call score of the fitted dose curve at least 0.9, where 1 is the maximum; inactive means score below 0.9.

Columns and labels:
[1] = ATG_ISRE_CIS: Attagene CIS-FACTORIAL HepG2 Assay for human Interferon Regulatory Factor 1 (IRF1) binding to an Interferon-Stimulated Response Element (ISRE) (AID 2282948); conditions: HepG2 ISRE cis-reporter (Attagene), mRNA transcription readout; actives raise or lower the signal
Procedure, shortened: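 Signal reflects induction or loss of ISRE-linked reporter mRNA in transiently transfected HepG2 cells after a 24 h treatment, detected by fluorescent RT-PCR fragments on capillary electrophoresis and normalised to DMSO.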

[2] = ATG_M_32_CIS: Attagene CIS-FACTORIAL HepG2 Assay for M32 Transcription Factor (Internal Marker) (AID 2282949); conditions: HepG2 Attagene cis-factorial M32 reporter, mRNA; actives raise or lower the signal;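 further: background control marker of the multiplexed CIS panel rather than a real target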
Procedure, shortened: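 Using DMSO as baseline, bidirectional curve fits were applied to reporter mRNA signals. These came from transiently transfected HepG2 cells exposed for 24 h, with RNA analysed by RT-PCR, FAM primer extension, HpaI digestion and CE.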

[3] = ATG_M_06_CIS: Attagene CIS-FACTORIAL HepG2 Assay for M06 Transcription Factor (Internal Marker) (AID 2282950); conditions: HepG2 Attagene CIS-FACTORIAL M06 internal marker reporter; actives raise or lower the signal
Procedure, shortened: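 Cells (HepG2, transiently carrying cis-driven reporter units) receive chemical for 24 h before RNA isolation. Reporter cDNA is PCR-amplified, FAM-labelled by primer extension, HpaI-digested and sized on a capillary analyser.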

[4] = biological target: Hypoxia-inducible factor 1-alpha (Homo sapiens) (UniProt Q16665); assay: ATG_HIF1a_CIS: Attagene CIS-FACTORIAL HepG2 Assay for human Hypoxia Inducible Factor 1 (HIF1A) (AID 2282951); conditions: HepG2 Attagene cis-factorial HIF1a reporter transcription; actives raise or lower the signal
Procedure, shortened: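 Measures endogenous transcription-factor activity through cis-regulated reporter mRNA in HepG2. Cells dosed 24 h; transcripts quantified by RT-PCR with 6-FAM-labelled products separated by capillary electrophoresis; DMSO serves as negative control.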

[5] = biological target: Hepatocyte nuclear factor 6 (Homo sapiens) (UniProt Q9UBC0); assay: ATG_HNF6_CIS: Attagene CIS-FACTORIAL HepG2 Assay for human Hepatocyte Nuclear Factor 6 (HNF6) (AID 2282952); conditions: HepG2 Attagene cis-factorial HNF6 reporter transcription; actives raise or lower the signal
Procedure, shortened: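 Using cis-element reporters in HepG2 liver cells, the assay tracks endogenous factor-driven transcription 24 h post-dosing. Signal comes from 6-FAM-labelled, HpaI-digested RT-PCR fragments, with gain or loss scored against DMSO.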

[6] = biological target: Heat shock factor protein 1 (Homo sapiens) (UniProt Q00613); assay: ATG_HSE_CIS: Attagene CIS-FACTORIAL HepG2 Assay for human Heat Shock Transcription Factor 1 (HSE) (AID 2282953); conditions: HepG2 HSE cis-reporter, Attagene RNA transcription; actives raise or lower the signal
Procedure, shortened: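 Liver-derived HepG2 cells carry transiently introduced multiple reporter units governed by cis promoters. Reporter RNA measured 24 h post-dose through reverse transcription, PCR amplification, fluorescent labelling and capillary electrophoresis, normalised to DMSO.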

[7] = ATG_MRE_CIS: Attagene CIS-FACTORIAL HepG2 Assay for human Metal Responsive Element (MRE) (AID 2282954); conditions: HepG2 MRE cis-reporter transcription, Attagene multiplex; actives raise or lower the signal
Procedure, shortened: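 Multiplexed cis-reporter assay in human HepG2 liver cells, 24 h incubation with test chemical. Reporter transcripts measured by RT-PCR and capillary electrophoresis; values from bidirectional curve fitting versus DMSO.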

[8] = ATG_PBREM_CIS: Attagene CIS-FACTORIAL HepG2 Assay for human Phenobarbital-responsive Enhancer Module (PBREM) (AID 2282955); conditions: HepG2 PBREM cis-reporter, Attagene multiplexed transcription; actives raise or lower the signal
Procedure, shortened: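 Fluorescence of labelled reporter cDNA fragments, resolved by capillary electrophoresis, gives mRNA induction in transfected HepG2 cells treated for 24 h; DMSO serves as negative control and baseline.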

[9] = ATG_GRE_CIS: Attagene CIS-FACTORIAL HepG2 Assay for human Glucocorticoid Response Elements (GRE) (AID 2282947); conditions: HepG2 GRE cis-reporter, Attagene multiplex mRNA; actives raise or lower the signal
Procedure, shortened: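 Multiplexed cis-reporter mRNA induction, HepG2, 24 h post-dose. RT-PCR, FAM-labelled, HpaI-digested amplicons by CE. Bidirectional fit vs DMSO.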

Measured: AC50

Hypoxia-inducible factor 1-alpha (Homo sapiens), sequence (Q16665 whole entry, looked up): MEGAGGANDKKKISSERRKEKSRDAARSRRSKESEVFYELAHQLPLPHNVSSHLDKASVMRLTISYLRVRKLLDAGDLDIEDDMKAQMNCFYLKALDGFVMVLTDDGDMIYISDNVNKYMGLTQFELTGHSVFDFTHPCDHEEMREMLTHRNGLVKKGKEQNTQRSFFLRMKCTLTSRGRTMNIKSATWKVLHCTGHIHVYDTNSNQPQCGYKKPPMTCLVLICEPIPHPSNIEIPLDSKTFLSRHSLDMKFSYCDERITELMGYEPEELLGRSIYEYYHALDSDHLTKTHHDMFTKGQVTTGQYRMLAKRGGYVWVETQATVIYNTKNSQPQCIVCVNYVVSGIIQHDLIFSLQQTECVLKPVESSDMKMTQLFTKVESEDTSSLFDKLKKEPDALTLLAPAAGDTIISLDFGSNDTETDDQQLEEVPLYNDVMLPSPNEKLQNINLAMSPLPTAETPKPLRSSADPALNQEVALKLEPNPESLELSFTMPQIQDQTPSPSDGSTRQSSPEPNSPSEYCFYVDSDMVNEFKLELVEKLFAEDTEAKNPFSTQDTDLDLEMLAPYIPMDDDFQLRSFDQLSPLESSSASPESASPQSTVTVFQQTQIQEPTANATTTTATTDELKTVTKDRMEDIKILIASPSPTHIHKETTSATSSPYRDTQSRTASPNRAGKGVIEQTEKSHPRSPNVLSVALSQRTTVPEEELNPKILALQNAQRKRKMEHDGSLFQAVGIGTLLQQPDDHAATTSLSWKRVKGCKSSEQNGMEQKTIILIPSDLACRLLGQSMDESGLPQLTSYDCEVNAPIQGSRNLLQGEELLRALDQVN
Hepatocyte nuclear factor 6 (Homo sapiens), sequence (Q9UBC0 whole entry, looked up, the tested form may be a part): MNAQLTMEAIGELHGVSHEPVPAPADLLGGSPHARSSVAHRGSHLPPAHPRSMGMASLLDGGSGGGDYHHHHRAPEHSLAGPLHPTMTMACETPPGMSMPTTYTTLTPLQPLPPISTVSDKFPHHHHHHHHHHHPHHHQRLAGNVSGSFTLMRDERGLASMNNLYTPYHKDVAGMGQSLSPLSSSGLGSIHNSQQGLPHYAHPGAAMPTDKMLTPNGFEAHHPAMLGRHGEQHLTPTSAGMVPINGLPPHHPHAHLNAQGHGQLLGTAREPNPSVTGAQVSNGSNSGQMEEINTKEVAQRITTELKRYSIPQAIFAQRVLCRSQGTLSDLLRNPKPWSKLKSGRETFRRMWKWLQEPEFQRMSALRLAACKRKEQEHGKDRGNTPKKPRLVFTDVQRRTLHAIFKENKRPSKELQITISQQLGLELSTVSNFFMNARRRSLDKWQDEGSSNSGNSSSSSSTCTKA
Heat shock factor protein 1 (Homo sapiens), sequence (Q00613 whole entry, looked up): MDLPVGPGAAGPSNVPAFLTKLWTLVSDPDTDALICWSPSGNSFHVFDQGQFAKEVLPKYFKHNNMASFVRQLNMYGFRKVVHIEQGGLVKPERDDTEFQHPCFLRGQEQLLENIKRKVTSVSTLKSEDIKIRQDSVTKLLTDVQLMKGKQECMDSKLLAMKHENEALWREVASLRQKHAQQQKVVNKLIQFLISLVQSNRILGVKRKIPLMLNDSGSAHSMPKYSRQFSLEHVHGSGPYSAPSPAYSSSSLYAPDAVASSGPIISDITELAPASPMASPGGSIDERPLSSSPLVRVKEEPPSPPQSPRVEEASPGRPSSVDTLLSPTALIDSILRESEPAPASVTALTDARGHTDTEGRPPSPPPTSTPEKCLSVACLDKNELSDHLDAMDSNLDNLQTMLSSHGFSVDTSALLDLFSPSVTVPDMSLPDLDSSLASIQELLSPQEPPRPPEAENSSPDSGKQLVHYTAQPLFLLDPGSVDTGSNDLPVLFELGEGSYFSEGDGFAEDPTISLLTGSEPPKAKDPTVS

CCOC(=O)CCC(=O)OCC
inactive: [1] | [2] | [3] | [4] | [5] | [6] | [7] | [8]

CC(=O)C(C)=CC1C(C)=CCCC1(C)C (centres undefined)
inactive: [1] | [2] | [3] | [4] | [6] | [8]

C[C@]12C=CC(=O)C=C1CC[C@@H]1[C@@H]2C(=O)C[C@@]2(C)[C@H]1CC[C@]2(O)C(=O)CO
inactive: [1] | [2] | [3] | [4] | [6] | [8]

Nc1ccccc1N
active: [4] 41.3 µM | [7] 38.2 µM
inactive: [1] | [2] | [3] | [6] | [8]

CCOc1ccc2c(c1)C(C)=CC(C)(C)N2
active: [6] 152 µM | [7] 148 µM
inactive: [1] | [2] | [3] | [8]

COc1cccc2c1C(=O)c1c(O)c3c(c(O)c1C2=O)C[C@@](O)(C(=O)CO)C[C@@H]3O[C@H]1C[C@H](N)[C@H](O)[C@H](C)O1
active: [1] 1.63 µM | [4] 1.23 µM | [7] 1.66 µM
inactive: [2] | [3] | [5] | [6] | [8]

O=c1[nH]cc(F)c(=O)[nH]1
inactive: [1] | [2] | [3] | [6]

Cc1ccc2ncccc2c1
inactive: [1] | [2] | [3] | [4] | [6] | [8]

Oc1ccc2ccccc2c1N=Nc1ccccc1
inactive: [1] | [2] | [3] | [5] | [6]
active: [4] 1.24 µM | [8] 5.39 µM

Oc1ccc2c(c1)OC[C@@H](N1CCC(O)(c3ccc(F)cc3)CC1)[C@H]2O
active: [8] 43.2 µM
inactive: [1] | [2] | [3] | [4] | [6]

NS(=O)(=O)c1cc2c(cc1Cl)NCNS2(=O)=O
inactive: [1] | [2] | [3] | [6] | [7]

Cc1cccc(C)c1O
inactive: [1] | [2] | [3] | [4] | [5] | [6] | [7] | [8]

COCCOCCOC
inactive: [1] | [2] | [3] | [4] | [5] | [6] | [8]

Cc1ccc(N(C)C)cc1
inactive: [9] | [1] | [2] | [3] | [4] | [8]

Cc1ccc(C(C)C)c(O)c1
inactive: [1] | [2] | [3] | [4] | [5] | [6] | [8]

CC(=O)OC/C=C(\C)CCC=C(C)C
inactive: [1] | [2] | [3] | [4] | [6] | [8]

NCC1(Cc2noc(=O)[nH]2)CCCCC1
inactive: [1] | [2] | [3] | [4] | [5] | [6] | [7] | [8]

CCCCCCCCCCCCCCCCCC(=O)O
inactive: [1] | [2] | [3] | [4] | [6]

O=c1c(O)c(-c2ccc(O)c(O)c2)oc2cc(O)cc(O)c12
inactive: [1] | [2] | [3] | [5] | [8]

CCCCCCOCCO
inactive: [1] | [2] | [3] | [4] | [6] | [7] | [8]

Nc1ccc(S(=O)(=O)c2ccc(N)cc2)cc1
inactive: [1] | [2] | [3] | [6] | [7]

Nc1ccc2c(c1)C(=O)c1ccccc1C2=O
inactive: [1] | [2] | [3] | [4] | [5] | [6] | [7] | [8]

CCCCCCCCCCCCCO
active: [2] 34.3 µM | [4] 8.99 µM
inactive: [1] | [3] | [6] | [7] | [8]

Cc1c(C(=O)O)c(O)cc2c1C(=O)c1c(O)c([C@@H]3O[C@H](CO)[C@@H](O)[C@H](O)[C@H]3O)c(O)c(O)c1C2=O
inactive: [1] | [2] | [3] | [4] | [5]

O=C(O)CCCCC(=O)O
inactive: [1] | [2] | [3] | [4] | [8]

Cc1ccccc1Cl
inactive: [1] | [2] | [3] | [4] | [6] | [8]
